Structures are written as SMILES. Activity calls are given as the source filed them. Rule for the calls: active = hit-call score of the fitted dose curve at least 0.9, where 1 is the maximum; inactive = score below 0.9.

From PubChem BioAssay (EPA / NIEHS) come the findings set out here.

This test can be described thus: APR_HepG2_NuclearSize_72hr: Apredica 72-hour HepG2 Assay for Nuclear Size (AID 2282925). The settings on record: high-content imaging, actives raise or lower the signal. The protocol:
APR_HepG2_72hr is a cell-based, multiplexed-readout assay that uses HepG2, a human liver cell line, with measurements taken at 72 hours after chemical dosing in a 384-well plate.APR_HepG2_NuclearSize_72hr is one of 10 assay component(s) measured or calculated from the APR_HepG2_72hr assay. It is designed to make measurements of cell phenotype, a form of morphology reporter, as detected with fluorescence intensity signals by HCS Fluorescent Imaging technology.Data from the assay component APR_HepG2_NuclearSize_72hr was analyzed into 1 assay endpoint. This assay endpoint, APR_HepG2_NuclearSize_72hr, was analyzed with bidirectional fitting relative to DMSO as the negative control and baseline of activity. Using a type of morphology reporter, measures of all nuclear dna for gain or loss-of-signal activity can be used to understand the signaling at the nuclear-level. Furthermore, this assay endpoint can be referred to as a primary readout, because this assay has produced multiple assay endpoints where this one serves a signaling function. To generalize the intended target to other relatable targets, this assay endpoint is annotated to the cell morphology intended target family, where the subfamily is organelle conformation.
Cells were treated with dimethyl sulfoxide (DMSO) as a solvent control at a final concentration of 0.5% v/v or with compounds in DMSO with a resulting final DMSO concentration of 0.5% v/v. Compound treatment was done at concentrations of 0.39, 0.78, 1.56, 3.12, 6.24, 12.5, 25, 50, 100, and 200 uM in duplicate on each plate. Cells were treated with compounds for 1, 24, or 72 hr. Carbonyl […] m-chloro-phenylhydrazone (CCCP) and taxol were used as positive controls for mitochondrial function and cytoskeletal stability, respectively; DMSO served as the negative control for this experiment. Cells were fixed by the direct addition of 50 uL formaldehyde in Hank's Balanced Salt Solution (HBSS) to a final concentration of 3.7%. After incubation in the fixation medium for 30 min at room temperature (293-298 K), cells were rinsed twice with HBSS and treated with cell permeabilization buffer (16 uL of 0.5% Triton X-100) for 10 min at room temperature (293-298 K) before labeling. For mitochondrial membrane potential and mitochondrial measurements, pre-fixed cells were incubated with 50 uL of MitoTracker Red CMXRos (Invitrogen) at a concentration of 250 nM for 30 min before fixation. In the remaining cases, post-fixed cells were labeled by incubation with a multiplexed mixture of primary antibodies in HBSS for 60 min at room temperature (293-298 K) to detect immunoreactivity of c-Jun (1:500), phospho-histone H3 (1:100), phospho-histone H2A.x (1:200), p53 (1:400), alpha-tubulin (1:200) and Hoechst 33342 (2 ug/mL). Cells were labeled for multiplexed imaging on two separate plates: a) Hoechst 33342, MitoTracker Red, phospho-histone H3, and alpha-tubulin, and b) Hoechst 33342, phospho-histone H2A.x, and c-Jun. A final rinse with HBSS (50 uL) was performed before analysis. The primary and secondary antibodies for the proteins were phospho-histone H3 (rabbit anti-phospho-histone H3 and FITC-donkey anti-rabbit IgG), phospho-histone H2A.x (mouse anti-phospho-histone H2A.x and FITC-donkey anti-mouse IgG), c-Jun (rabbit anti-phospho-c-Jun and Cy3-donkey anti-rabbit IgG), p53 (sheep anti-p53 and Cy5-donkey anti-sheep IgG), alpha-tubulin (mouse anti-alpha-tubulin and Cy5-donkey anti-mouse IgG). These antibodies are available as the CellCiphr HepG2 assay kit (Millipore).Digital images of each well were captured using a Cellomics ArrayScan VTI (Thermo Scientific Cellomics) (0.8 NA objective, 0.63x optical coupler, and XF-93 filter set) at 20x magnification. The images were acquired using the autofocus feature of the ArrayScan instrument, which entails the following steps. First, the camera focuses on channel 1 (Hoechst 33342), where nuclei are identified. Second, a Z offset of 1 um is used for capturing mitochondria (MitoTracker Red). […]
Consider `CCCCCCCCC(=O)O`, for which the result was inactive. For the compound `O=c1c(-c2ccc(O)cc2)coc2cc(O)ccc12`, the compound was called inactive.

On to `c1ccc2c(c1)Cc1ccccc1-2`, for which the compound was classed as inactive.

In the case of `CCCOC(=O)c1ccc(O)cc1`, the call was inactive. The term AC50 denotes the concentration at which the activity in the assay is half-maximal. Turning to `C[C@@H]1C[C@H]2[C@@H]3CCC4=CC(=O)C=C[C@]4(C)[C@@]3(F)[C@@H](O)C[C@]2(C)[C@@]1(O)C(=O)COP(=O)(O)O`, the AC50 was 1.84 µM (active). As for `CC(C)CCCCCCOC(=O)CCCCC(=O)OCCCCCCC(C)C`, the compound was classed as inactive.

`CCCCCCCCOC(=O)CCCCCCCCC(=O)OCCCCCCCC`: the call was inactive.

For `O=C(O)c1ccccc1C(c1ccc(O)cc1)c1ccc(O)cc1`, the result was inactive. On the same count and under the same terms, next, `CCCCCCCC(=O)O`: “inactive”. For `OC1CCCCC1`, the outcome was inactive. With `OCCC(F)(F)C(F)(F)C(F)(F)C(F)(F)C(F)(F)C(F)(F)C(F)(F)C(F)(F)F`, the call was inactive. Turning to `N#C[C@@H]1CC(F)(F)CN1C(=O)CNC1CC2CCC(C1)N2c1ncccn1` (stereo not given in full), the call was inactive. For the compound `CCCCC[C@H](O)CC(=O)CCc1ccc(O)c(OC)c1`, the result was inactive. Consider `CC(C)(C)CC(C)(C)c1ccc(O)c(-n2nc3ccccc3n2)c1`, for which the half-maximal activity concentration (AC50) was 80.4 µM (active). Regarding `CC(C)(C)c1cccc(C(C)(C)C)c1O`, the result was inactive. With `OC1CCC(C2CCCCC2)CC1` (stereo not given), the call was inactive. Turning to `COCC(C)OCC(C)O` (stereo not given), the call was inactive.

`CCCOc1sc(C(=O)N2CCC(c3cc(CN)ccc3F)CC2)c(C)c1Br`: the AC50 was 97.5 µM (active). Take `OCCC(F)(F)C(F)(F)C(F)(F)C(F)(F)C(F)(F)C(F)(F)F`: the result was inactive.

Take `NC(=O)N1C(=O)C(C(=O)c2cc(Cl)cs2)c2cc(F)c(Cl)cc21` (stereo not given): the outcome was inactive. On to `O=[N+]([O-])c1ccc(O)cc1`, for which the call was inactive. `CCc1nn(C2CCCCC2)c2cc(C3(C#N)CCC(C(=O)O)CC3)ccc12` (stereo not given): the call was inactive. In the case of `CC(O)CO` (stereo not given), the compound was classed as inactive.

Regarding `COc1cc(CCC(=O)CC(=O)CCc2ccc(O)c(OC)c2)ccc1O`, the call was inactive. In the case of `CCCCCCCCCCCCc1ccccc1S(=O)(=O)O`, the result was inactive. Turning to `CC(C)(C)c1ccc(O)c(C(C)(C)C)c1`, the result was inactive. For `c1ccc2cc3c(ccc4ccccc43)cc2c1`, the compound was classed as inactive. As to `CCCCOCCO`, the compound was called inactive.

As for `CC[C@H](C)[C@@H](C(=O)O)n1sc2ccccc2c1=O`, the compound was classed as inactive. Regarding `Oc1cc2ccccc2c2ccccc12`, the outcome was inactive. In the case of `CC[C@H](c1ccc(O)cc1)[C@@H](CC)c1ccc(O)cc1`, the compound was called inactive. With `CCCCC(CC)COC(=O)CCCCC(=O)OCc1ccccc1` (stereo not given), the result was inactive. Take `Cc1cc(C)c(O)c(C)c1`: the compound was called inactive. On the same count and under the same terms, next, `C#C[C@]1(O)CC[C@H]2[C@@H]3CCC4=CC(=O)CC[C@@H]4[C@H]3CC[C@@]21C`: “inactive”; `CC(=O)CC(C)(C)O`: “inactive”. Turning to `CN1CCC[C@H]1c1cccnc1`, the compound was classed as inactive. For `COc1ccc([N+](=O)[O-])cc1N`, the call was inactive. In the case of `CC(=O)NC1(c2cccc(F)c2)CCN(CC[C@@]2(c3ccc(Cl)c(Cl)c3)CN(c3ccccc3)C(=O)CO2)CC1`, the compound was called inactive. For the compound `Cc1cc(CCN2CCN(c3nsc4ccccc34)CC2)cc2c1NC(=O)CC2(C)C`, the call was inactive. Regarding `CC(C)(C)c1cc(C(C)(C)C)c(O)c(C(C)(C)C)c1`, the result was inactive.
